# Out of some 69,000 compounds screened, about 950 (1.4%) showed an effect of 50% or more. The sample holds strong results, similar compounds and a random draw of the others, so the mix is not that of the screen.
# Tested on: Mycobacterium tuberculosis
# Assay: Cornell M. t heat shock assay; further: in the data most compounds retested in dose-response had high values
# Assay type: functional, organism-based
# Design: dose or concentration left out as unconfirmed
row,Structure (SMILES),Percent Effect
1,Oc1cc(C2CCCCN2Cc2cccs2)nc(-c2ccccn2)n1 (stereo not given),103.7%
2,Cc1ccc(N2N=C(C(=O)NCC3CC3)S(=O)(=O)c3cccnc32)cc1,9.457%
3,COc1ccc(-c2nc(CN3CCc4c(ncn4C)C3)cs2)cc1,174%
4,CCOCC1c2c(ncn2C)CCN1C(=O)c1cnc(C)cn1.O=C(O)C(F)(F)F (stereo not given),18.53%
5,CCNc1ncc(C(=O)N2CCOC(CCCC(C)C)C2)cn1 (stereo not given),101.8%
6,CN(C)C(=O)CN1CCC2(CCCN(Cc3cccn3C)C2)C1=O.O=C(O)C(F)(F)F (stereo not given),8.62%
7,O=C(NC1CCCC1)[C@@H]1CN(Cc2nccs2)C[C@H]2OCC[C@H]21.O=C(O)C(F)(F)F.O=C(O)C(F)(F)F,-17.32%
8,COc1ccc(C)cc1CN1CCC(c2cc3ncccc3cn2)CC1.Cl,102.1%
9,CN1CCc2cc(C(=O)N(C)C)c(NCC3CC3)nc2CC1.O=C(O)C(F)(F)F.O=C(O)C(F)(F)F,-30.07%
10,N[C@@H]1CCC[C@@H](Oc2ccc(F)cc2Oc2ccccc2)[C@@H]1O,-7.942%
11,COCCn1c(-c2cccc(OC)c2)cnc1NC(=O)NCCC(C)C,67.45%
12,O=C(NC[C@]12COC[C@H]1CN(Cc1nccs1)C2)c1cscn1.O=C(O)C(F)(F)F,1.78%
13,Cc1nn(CC(=O)Nc2cccc(F)c2)c(N)c1C#N,4.908%
14,Cc1noc(C)c1C(=O)N1CCOC2(COCCN(C(C)C)C2)C1.O=C(O)C(F)(F)F (stereo not given),7.392%
15,COc1ccc(F)c(CN(CCCn2ccnc2)Cc2ccc(C)s2)c1.O=C(O)CC(O)(CC(=O)O)C(=O)O,102.4%
16,CCc1nc(C)c(CN2CCOC(Cc3cccc4ccccc34)C2)[nH]1 (stereo not given),8.588%
17,Br.O=C(O)c1csc(NCCc2ccccc2)n1,78.91%
18,CS(=O)(=O)N1CCc2ccc(=O)n(CCN3CCCC3)c2CC1.O=C(O)C(F)(F)F,21.99%
19,Cc1cccc(CN2C(=O)CC[C@@H]3[C@H]2CCN3Cc2ccc(C)s2)n1.O=C(O)C(F)(F)F.O=C(O)C(F)(F)F,6.515%
20,O=S(=O)(C1CC1)N1CCc2ncnc(-c3ccsc3)c2CC1,-2.171%
21,Cc1noc([C@H]2C[C@@H]3CCN(c4nnc(C)s4)C[C@H]3O2)n1.O=C(O)C(F)(F)F,1.861%
22,COCCN1CCC2(CCN(c3ncccn3)CC2)C1=O.O=C(O)C(F)(F)F,-21.42%
23,CC(=O)N1[C@H](Cn2cncn2)C[C@@H]2CN(S(C)(=O)=O)CC[C@@H]21,-11.62%

row,Structure (SMILES),Percent Effect
1,Cc1ccc(CN2CCn3cc(CN4CCN(C)CC4)nc3C2)cc1.O=C(O)C(F)(F)F.O=C(O)C(F)(F)F.O=C(O)C(F)(F)F,-4.711%
2,CC(=O)N1C[C@@H]2CC[C@H](C1)N(S(=O)(=O)c1ccc(F)cc1Cl)C2,10.85%
3,CNS(=O)(=O)c1cccc(S(=O)(=O)Nc2ncc(C)s2)c1,68.64%
4,Cc1ccc(C(=O)Nc2ccc(N3CCC(O)CC3)c(C#N)c2)s1,25.13%
5,O=C(O)C(F)(F)F.O=C(c1ccncc1F)N1CCc2onc(COc3cccnc3)c2C1,2.972%
6,CC(O)CN1CC(C)(C)CN(C(=O)CCc2ccccc2)CC1=O (stereo not given),50.7%
7,CNC(=O)NCC1CCC2(CCN(C(=O)c3cccnc3)CC2)CO1.O=C(O)C(F)(F)F (stereo not given),9.868%
8,COc1ccc(F)c(CN2CCCC3(CCN(C4CCOCC4)C3)C2)c1 (stereo not given),99.36%
9,CC(C)Nc1cccc(CC2CCN(C)C2)n1.O=CO (stereo not given),4.45%
10,Cc1ccc(CN2C[C@@H]3CN(C(=O)c4cccn4C)C[C@@H]3C2)cc1.O=C(O)C(F)(F)F,-6.874%
11,CC(=O)Nc1ccc(CN2C[C@H]3CC[C@@H]2CN(c2ncccn2)C3)cc1,8.779%
12,COc1ccc(CNc2c(C)nn(C(C)C)c2C)cc1OC.Cl,12.96%
13,CN1CCCCC1c1ncc2c(n1)CCN(Cc1ccc(Cl)c(F)c1)C2 (stereo not given),103.7%
14,Cc1cnn(CC2CCCN2CC(=O)NCc2ccccn2)c1 (stereo not given),-22.46%
15,CCc1cc(N(C)Cc2ccncn2)n2nc(C)c(C)c2n1,89.97%
16,Cc1cnc(CNC(=O)[C@@]23CCO[C@@H]2CCNC3)cn1.O=C(O)C(F)(F)F,23.9%
17,CCOC(=O)C(CO)NC(=O)CCc1cccc(OC2CCCC2)c1 (stereo not given),-10.42%
18,CS(=O)(=O)CC(=O)N1C[C@H]2CCC[C@@]2(COCc2ccccn2)C1.O=C(O)C(F)(F)F,1.254%
19,Cc1cnn(CC2CCCN2Cc2nnc(C3CC3)n2C)c1 (stereo not given),10.04%
20,CNc1cc(C2CN(Cc3csc(C)n3)CCO2)nc(C)n1 (stereo not given),-32.62%
21,Cn1ccc(C(=O)Nc2nnc(-c3ccccn3)[nH]2)cc1=O,24.76%
22,CC(C)(C)c1cc(NC(=O)CN2CCCCC2Cn2cncn2)on1 (stereo not given),-1.6%
23,C[C@H]1CN(c2ccccn2)C[C@@]12CCN(c1cccnc1)C2=O.O=C(O)C(F)(F)F.O=C(O)C(F)(F)F,11.35%

row,Structure (SMILES),Percent Effect
1,CNC(=O)[C@@H]1[C@@H](OC(=O)Nc2ccccc2)C(=O)N(C)C12CCNCC2,60.88%
2,Cc1nc2c(Nc3cccc(C#N)c3)nc(N)nc2n1C,102.2%
3,CCCc1cc(=O)[nH]c(-c2cccc(CN3CCCCCC3)c2)n1,-11.64%
4,CCOCC(O)CN1CCN(C(=O)Cc2ccc(C)cc2)CC1 (stereo not given),-41.68%
5,COCCN1CCc2c(cnc(-c3ccoc3)c2C(=O)O)C1.O=C(O)C(F)(F)F,-43.35%
6,COCC(=O)NC1CC2(CCN(CC3CC3)CC2)Oc2ccccc21.O=C(O)C(F)(F)F (stereo not given),-26.45%
7,COCCNS(=O)(=O)c1ccc2c(c1)CCN(C(=O)c1cncn1C)C2,91.56%
8,Cl.NCC1CCCCN1C(=O)Cc1cccc(Cl)c1 (stereo not given),-16.31%
9,COCCN1CCC(C)(c2cc(O)[nH]n2)CC1,-2.336%
10,Cc1cnn(CC(C)NCc2csc(-c3ccco3)n2)c1 (stereo not given),29.87%
11,Cc1ccc(O[C@@H]2C[C@H]3CN(c4ncc(F)cn4)CCN3C2)cc1.O=C(O)C(F)(F)F.O=C(O)C(F)(F)F,19.77%
12,CCc1cnc(N)nc1NCc1ccc(OC)c(OC)c1,5.948%
13,COc1cccc(S(=O)(=O)NC(=O)CC2CCCC2)c1,1.853%
14,Cc1nc(NC2CCCC2)c2c(n1)c(C)nn2C,15.85%
15,COc1ccc(C)nc1NC(=O)CCc1c(C)nn(C)c1C,-18.22%
16,Cc1ccc(C(=O)N2CCC3(CC2)CC(N2CCOCC2)C3)cc1.O=C(O)C(F)(F)F,4.537%
17,Cc1cc(NC(=O)Cn2nc(C)c(C#N)c2N)ccc1Br,-21.12%
18,CC(C)N1Cc2c(C(=O)N3CCOCC3)nn(C)c2C1.O=C(O)C(F)(F)F.O=C(O)C(F)(F)F,-12.04%
19,Cc1ccc(N2CC[C@H]3C[C@H](C(=O)NCc4ccco4)O[C@@H]3C2)cc1.O=C(O)C(F)(F)F,4.102%
20,Cc1cnn(CC2CN(Cc3nc(N)c4ccccc4n3)CCO2)c1 (stereo not given),8.088%
21,Cc1cccc(COc2ccc(C(C)N)cc2)c1.Cl (stereo not given),2.748%
22,CN(C)C[C@]12COC[C@H]1CN(C(=O)CCc1ccccc1)C2.O=C(O)C(F)(F)F,-31.23%
23,O=C(CCc1cc(O)no1)N1CCC(Cc2ccc(F)cc2)CC1,4.65%

row,Structure (SMILES),Percent Effect
1,COCCC(=O)N1CCC(c2cncc(Oc3cccnc3)n2)CC1,51.38%
2,COc1ccnc(CN2CCCC(CCc3ccccc3)C2)c1OC (stereo not given),22.56%
3,COc1cc(N2C[C@@H]3COC[C@]3(COc3ncccc3F)C2)ncn1.O=C(O)C(F)(F)F.O=C(O)C(F)(F)F,-28.64%
4,OCC1(CC2CCCCO2)CCN(c2cnc3ccccc3n2)CC1 (stereo not given),103.4%
5,CC(C)(C)c1nnc(CNc2c(F)cccc2-n2cccn2)o1,0.6342%
6,Cc1ccccc1CS(=O)(=O)Cc1nc(C2CC2)no1,92.63%
7,COc1cccc(CN2CCC3(CCN(C(=O)[C@H]4CCCO4)CC3)C2)c1.O=C(O)C(F)(F)F,-2.359%
8,CN(Cc1coc(-c2ccccc2)n1)CC1CCCN1c1cccnn1 (stereo not given),7.112%
9,CC(C)n1cc(N2Cc3nc(N4CCOCC4)ncc3C2=O)cn1,-21.77%
10,COc1c(C)cnc(CN2CCCC2c2noc(C3CC3)n2)c1C (stereo not given),-0.8434%
11,Cl.N[C@@H](Cc1ccccc1)c1nnc(S(=O)(=O)Cc2ccc(Cl)cc2)o1,-31.2%
12,CC1CCN(C(=O)C2(Cc3cc(C4CCOC4)no3)CCNCC2)CC1.Cl (stereo not given),3.404%
13,CCOCC1CN(Cc2ccc(F)cc2)Cc2nn(C)cc21.O=C(O)C(F)(F)F (stereo not given),-29.18%
14,CCc1cnc(CN(C)C2CCN(CC(=O)Nc3cc(C)on3)C2)o1 (stereo not given),-19.35%
15,CC1c2ncc(CNC(=O)C3CC3)n2CCN1CC1CCC1.O=C(O)C(F)(F)F (stereo not given),-0.1216%
16,O=C(O)C(F)(F)F.O=C(c1ccco1)N1CCCC12CCN(c1ncccn1)CC2,-4.902%
17,COc1ccc(CN2CCCC(N3CCCC3)C2)cc1Cn1cncn1 (stereo not given),-42.58%
18,CO[C@@H]1CCN(Cc2c(C)noc2C)[C@@H]2CN(Cc3cccnc3)C[C@@H]21.O=C(O)C(F)(F)F.O=C(O)C(F)(F)F.O=C(O)C(F)(F)F,14.07%
19,N#Cc1ncn(Cc2c(F)cccc2Cl)n1,-2.259%
20,CCCS(=O)(=O)N1CC(=O)N(Cc2cccc(OC)c2OC)CC(O)C1 (stereo not given),3.552%
21,COCCN1C(=O)[C@H]2CC[C@@H]1CN(Cc1nnc(-c3ccccc3)o1)C2,0.9802%
